Laboratory results published in PubChem BioAssay (EPA / NIEHS).
Inconclusive results are not listed. A structure can be active in one record and inactive in another. The source made the active and inactive calls. The calls were made as follows, unless noted: active = hit-call score of the fitted dose curve at least 0.9, where 1 is the maximum; inactive = score below 0.9.

Assays:
[1] = TOX21_p53_BLA_p3_viability: Viability Assessment in the Tox21 HCT-116 p53 Agonism Beta-lactamase Assay, Phase 3 (AID 2283593; active = hit-call score of the fitted dose curve at least 0.9, where 1 is the maximum;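 also: cells exposed to compound for 16 h before reading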)
Outline: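 HCT116 cells, 4000/well, dosed 5 h after plating by pin transfer (217-fold dilution from DMSO stock) and incubated 16 h at 37C, 5% CO2. Viability read as ATP luminescence with CellTiter-Glo after 30 min at room temperature.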

[2] = TOX21_p53_BLA_p4_viability: Viability Assessment in the Tox21 HCT-116 p53 Agonism Beta-lactamase Assay, Phase 4 (AID 2283597; active = hit-call score of the fitted dose curve at least 0.9, where 1 is the maximum;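 also: hits lower the luminescence signal meaning cytotoxicity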)
Outline: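 HCT-116 p53-bla cells, 4000/well, dosed after 5 h attachment and incubated 16 h at 37 °C, 5% CO2. Viability from CellTiter-Glo ATP luminescence after 30 min at room temperature, taken after the beta-lactamase read; loss of signal indicates cytotoxicity.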

[3] = TOX21_p53_BLA_p5_viability: Viability Assessment in the Tox21 HCT-116 p53 Agonism Beta-lactamase Assay, Phase 5 (AID 2283600; active = hit-call score of the fitted dose curve at least 0.9, where 1 is the maximum)
Outline: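 HCT-116 p53 beta-lactamase reporter cells, 4000/well, were exposed to compound (pin transfer, 217-fold dilution) for 16 hours at 37C. Cellular ATP was read by CellTiter-Glo luminescence after 30 min at room temperature.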

[4] = CCTE_Shafer_MEA_acute_spike_number: CCTE's Neural Acute Assay for Total Number of Spikes, Shafer Lab (AID 2284008)
Outline: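 Rat primary cortical neurons on 48-well MEA plates, DIV 13 or 15, at 37 C. 40 min baseline then 40 min with compound (0.03-40 uM); spikes detected at 8x rms noise, expressed as percent change from baseline.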

[5] = CCTE_Shafer_MEA_acute_firing_rate_mean: CCTE's Neural Acute Assay for Mean Firing Rate, Shafer Lab (AID 2284009);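 also: analyzed for loss of signal so actives lower firing rate relative to DMSO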
Outline: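 Rat primary cortical neurons on 48-well MEA plates, dosed at 0.03-40 uM on DIV 13 or 15; 40 min spontaneous activity recorded at 37 C before and after compound. Spike rate per electrode averaged per well, expressed as percent change from baseline.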

[6] = CCTE_Harrill_HTTr_Apoptosis_MCF7: CCTE's 6-hour Apoptosis Assessment for the High-Throughput Transcriptomics (HTTr) Platform, in MCF-7 cells cultured in DMEM + 10% fetal bovine serum, Harrill Lab (AID 2284011)
Outline: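 MCF-7 cells in DMEM + 10% FBS exposed 6 h to chemicals over an eight-point dilution series. Caspase-3/7 activation imaged by high-content CellEvent Green staining; fitted bidirectionally versus DMSO.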

[7] = CCTE_Shafer_MEA_acute_burst_number: CCTE's Neural Acute Assay for Single-Electrode Bursts, Shafer Lab (AID 2284013)
Outline: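 Primary rat cortical neurons on 16-electrode MEA wells, treated on DIV 13 or 15 with compound at 0.03-40 uM. Single-electrode burst count from 40-min recordings at 37 C before and after exposure; percent change from baseline per well, DMSO negative control.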

[8] = CCTE_Shafer_MEA_acute_burst_duration_mean: CCTE's Neural Acute Assay for Mean Burst Duration, Shafer Lab (AID 2284014);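 also: hits are decreases in mean burst duration relative to DMSO controls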
Outline: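 Rat primary cortical neurons on 48-well MEA, treated at DIV 13 or 15 with 0.03-40 uM in at least 3 wells. Value is percent change in mean burst duration, comparing 40 min recordings at 37 C before and during exposure.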

[9] = CCTE_Shafer_MEA_acute_per_burst_spike_number_mean: CCTE's Neural Acute Assay for Average Number of Spikes Per Burst, Shafer Lab (AID 2284015);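 also: hits are decreases in mean spikes per burst versus baseline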
Outline: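 Read-out: percent change in mean spikes per burst, each well's post-exposure 40-min recording versus its own 40-min baseline. Rat cortical cultures, DIV 13 or 15, compounds 0.03-40 uM; DMSO is negative control, loss-of-signal fitting.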

[10] = CCTE_Shafer_MEA_acute_interburst_interval_mean: CCTE's Neural Acute Assay for Mean Interburst Interval, Shafer Lab (AID 2284016);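 also: percent change of mean interburst interval versus each well's own pre-dose baseline; curves fitted for decrease in interburst interval relative to DMSO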
Outline: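 Rat cortical cultures, DIV 13/15; 20 min equilibration, 40 min baseline, compound 0.03-40 uM, 40 min re-recording, 37 C. Spikes detected at 8x rms noise (300-5000 Hz band-pass). Endpoint: % change in interburst interval, fitted in loss direction vs DMSO.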

[11] = CCTE_Shafer_MEA_acute_burst_percentage_mean: CCTE's Neural Acute Assay for Percentage of Spikes in a Burst, Shafer Lab (AID 2284017)
Outline: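 Rat cortical cultures, DIV 13/15, 37 C. Spikes detected at 8x rms noise (300-5000 Hz band-pass). Burst spikes/total spikes averaged across electrodes per well; % change post- vs pre-treatment (40 min each), loss-of-signal fit vs DMSO.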

[12] = CCTE_Shafer_MEA_acute_burst_percentage_std: CCTE's Neural Acute Assay for Standard Deviation of Burst Percentage, Shafer Lab (AID 2284018);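 also: fitted in the negative direction so actives lower burst percentage SD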
Outline: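 Rat primary cortical neurons on 48-well MEAs, DIV 13 or 15, 37 C. 40-min baseline then 40-min recording with compound (0.03-40 uM); well-level SD of per-electrode burst spike percentage, expressed as percent change from baseline.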

[13] = CCTE_Shafer_MEA_acute_per_network_burst_spike_number_mean: CCTE's Neural Acute Assay for Average Number of Spikes in a Network Burst, Shafer Lab (AID 2284019)
Outline: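 Rat primary cortical neurons on 48-well MEA at DIV 13 or 15, 37 C; compounds 0.03-40 uM, at least three wells each. 40-min baseline then 40-min exposure recording; percent change in mean spikes per network burst.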

[14] = CCTE_Shafer_MEA_acute_per_network_burst_spike_number_std: CCTE's Neural Acute Assay for Standard Deviation of Number of Spikes in a Network Burst, Shafer Lab (AID 2284020);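 also: fitted for decrease in spike-number SD versus DMSO so actives lower it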
Outline: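 Rat primary cortical neurons on 48-well MEA (16 electrodes/well), treated DIV 13 or 15 at 0.03-40 uM, ≥3 wells per compound. 40 min recordings at 37 C before and after dosing; value is percent change in network-burst spike-number SD, negative direction vs DMSO.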

[15] = CCTE_Shafer_MEA_acute_per_network_burst_electrodes_number_mean: CCTE's Neural Acute Assay for Mean Number of Electrodes in a Network Burst, Shafer Lab (AID 2284021);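 also: curves fitted for decreases only so hits reduce electrodes per burst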
Outline: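 Rat primary cortical neurons on 48-well MEAs, DIV 13 or 15, were treated at 0.03-40 uM. Spikes were detected at 8x rms noise and recorded at 37 C. The mean electrodes per network burst in a 40 min exposure recording was expressed as percent change from a 40 min baseline.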

[16] = CCTE_Shafer_MEA_acute_network_burst_percentage: CCTE's Neural Acute Assay for Percentage of Network Bursts, Shafer Lab (AID 2284022);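 also: curves fitted for loss so actives lower network burst percentage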
Outline: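 Rat primary cortical neuron networks on 48-well MEA plates, DIV 13 or 15, treated acutely with compound (0.03-40 uM, at least three wells). Percent of spikes within network bursts compared between 40-min recordings before and during exposure at 37 C, expressed as percent change.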

[17] = CCTE_Shafer_MEA_acute_cross_correlation_HWHM: CCTE's Neural Acute Assay for Cross Correlation at Half Width at Half Maximum, Shafer Lab (AID 2284026);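 also: spontaneous network firing of rat primary cortical neurons on multiwell microelectrode arrays; percent change per well from pre-dose baseline in spike cross-correlogram half width; hits are a decrease in cross-correlogram half width relative to DMSO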
Outline: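 Rat primary cortical neurons on 48-well MEA plates; 40-min baseline and 40-min post-exposure recordings at 37 C on DIV 13 or 15, compounds 0.03-40 uM. Spikes detected at 8x rms noise; percent change in cross-correlogram HWHM per well vs baseline.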

[18] = CCTE_Shafer_MEA_acute_synchrony_index: CCTE's Neural Acute Assay for Synchrony, Shafer Lab (AID 2284027);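 also: fitted for loss of signal so actives lower synchrony relative to DMSO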
Outline: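 Readout is percent change in the unitless network synchrony index (0 low, 1 high) between a 40-min baseline and a 40-min recording in compound. Cultures were primary rat cortical neurons on MEAs, treated at 0.03-40 uM on DIV 13 or 15.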

[19] = CCTE_Shafer_MEA_dev_firing_rate_mean: CCTE's Neural Network Formation Assay for Mean Firing Rate, Shafer Lab (AID 2284031);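 also: curve fitted for loss of firing so AC50 reflects decreased mean firing rate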
Outline: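 Rat primary cortical neurons were seeded on multielectrode arrays and treated from plating through day 12, with redosing at each feed. Spontaneous spiking was recorded four times; mean firing rate AUC was fitted downward against DMSO.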

[20] = CCTE_Shafer_MEA_dev_per_burst_spike_percent: CCTE's Neural Network Formation Assay for Percent of Spikes in a Burst, Shafer Lab (AID 2284032);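 also: fitted as a decrease in burst spike percentage below DMSO baseline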
Outline: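 Rat primary cortical neurons on 16-electrode MEA wells, dosed from plating day 0 for 12 days with renewal on DIV 5 and 9; spikes-in-bursts percentage averaged over bursting electrodes, collapsed as AUC across days 5, 7, 9, 12; loss direction versus DMSO.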

[21] = CCTE_Shafer_MEA_dev_active_electrodes_number: CCTE's Neural Network Formation Assay for Number of Active Electrodes, Shafer Lab (AID 2284040; active = hit-call score of the fitted dose curve at least 0.9, where 1 is the maximum;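 also: potency for loss of active electrodes versus DMSO so lower counts are hits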)
Outline: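 Primary rat cortical neurons on 16-electrode MEA wells, exposed from day 0 through day 12 with compound renewed at DIV 5 and 9 feeds. Active electrodes (mean firing ≥5 spikes/min) counted at DIV 5, 7, 9, 12; trapezoidal AUC across days, loss-of-signal versus DMSO.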

[22] = CCTE_Shafer_MEA_dev_burst_rate: CCTE's Neural Network Formation Assay for Burst Rate, Shafer Lab (AID 2284042);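 also: potency for loss of burst rate below DMSO control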
Outline: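 Cells plated, treated day 0; recorded DIV 5, 7, 9, 12; fed and re-treated DIV 5, 9. Endpoint: bursts per recording time, active-electrode well mean, trapezoidal AUC, fitted in decreasing direction against DMSO baseline.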

[23] = CCTE_Shafer_MEA_dev_bursting_electrodes_number: CCTE's Neural Network Formation Assay for Number of Bursting Electrodes, Shafer Lab (AID 2284043; active = hit-call score of the fitted dose curve at least 0.9, where 1 is the maximum;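 also: potency is for loss of bursting electrodes relative to DMSO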)
Outline: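 Primary rat cortical neurons plated on 16-electrode MEA wells, exposed from day 0 with compound renewed at DIV 5 and 9. Electrodes bursting ≥1 burst per 2 min counted on days 5, 7, 9 and 12; trapezoidal AUC across days, fitted for loss versus DMSO.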

[24] = CCTE_Shafer_MEA_dev_per_burst_interspike_interval: CCTE's Neural Network Formation Assay for Burst Interspike Interval, Shafer Lab (AID 2284044);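 also: mean spike spacing inside bursts as AUC over recordings on days 5 7 9 12; potency for a decrease of within-burst interspike interval below DMSO level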
Outline: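 Primary rat cortical neurons on 48-well MEA plates, exposed from day 0 through day 12, treatment renewed at DIV 5 and 9. Within-burst interspike interval recorded days 5, 7, 9, 12, well-averaged, summarised as AUC; negative fit versus DMSO.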

[25] = CCTE_Shafer_MEA_dev_burst_duration_mean: CCTE's Neural Network Formation Assay for Mean Burst Duration, Shafer Lab (AID 2284045);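 also: curve fitted for loss meaning shorter burst duration than DMSO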
Outline: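 Primary rat cortical neurons on 48-well 16-electrode MEA plates, exposed from day 0 with renewal at DIV 5 and 9; spontaneous activity recorded on days 5, 7, 9, 12. Well-mean burst duration across bursting electrodes, collapsed as trapezoidal AUC; DMSO baseline.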

[26] = CCTE_Shafer_MEA_dev_interburst_interval_mean: CCTE's Neural Network Formation Assay for Mean Interburst Interval, Shafer Lab (AID 2284046);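 also: well-mean interburst interval of bursting electrodes as AUC over four recording days; curve fitted for decrease in interburst interval relative to DMSO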
Outline: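 Developing rat cortical networks on 48-well MEAs receive compound from the day of plating. Burst intervals from each active electrode are averaged per well, and AUC over the recording days is fitted in the negative direction against DMSO.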

[27] = CCTE_Shafer_MEA_dev_inter_network_spike_interval_mean: CCTE's Neural Network Formation Assay for Mean Inter-network Spike Interval, Shafer Lab (AID 2284047);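 also: potency for a decrease in mean inter-network spike interval below DMSO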
Outline: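 Rat cortical cultures, 1.5 x 10^5 cells/well on 48-well MEA plates; continuous exposure days 0–12, medium and compound refreshed DIV 5, 9. Mean time between consecutive network-spike peaks; AUC across DIV 5/7/9/12; DMSO baseline, negative fitting direction.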

Measured: AC50

[Cd+2].[Cl-].[Cl-]
inactive: [1] | [2] | [3] | [4] | [5] | [6] | [7] | [8] | [9] | [10] | [11] | [12] | [13] | [14] | [15] | [16] | [17] | [18]
active: [1] 69200 nM | [2] 68600 nM | [3] 76200 nM | [19] 331 nM | [20] 436 nM | [21] 315 nM | [22] 461 nM | [23] 302 nM | [24] 630 nM | [25] 387 nM | [26] 460 nM | [27] 14 nM
